Drawing on PubChem BioAssay, this text covers viability decrease (inhibition) for 39 molecules.

The source made the active and inactive calls.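 The calls were made as follows: active = compounds that lower viability of the colon cancer cells in the luminescence readout, with no numeric limit stated; inactive = the rest.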

The nature of this assay: reduced SW480 viability measured with CellTiter-Glo, NPC library, primary (AID 1117343). Particulars: CellTiter-Glo luminescence; at 20 µM (top of the series).
In the case of `OCCN1CCN(CCCN2c3ccccc3Sc3ccc(C(F)(F)F)cc32)CC1`, the viability decrease (inhibition) was 157% (active).
With `NS(=O)(=O)c1cc2c(cc1Cl)NC=NS2(=O)=O`, the viability decrease (inhibition) was 5.5% (inactive).
`O=C1C(CCS(=O)c2ccccc2)C(=O)N(c2ccccc2)N1c1ccccc1` (centres undefined): the viability decrease (inhibition) was 15.3% (inactive).
For `Cc1ccc(-c2cc(C(F)(F)F)nn2-c2ccc(S(N)(=O)=O)cc2)cc1` the value was 66.6% (active).
For `CN[C@H]1CC[C@@H](c2ccc(Cl)c(Cl)c2)c2ccccc21` the value was 120% (active).
Regarding `Cc1ccccc1C(OCCN(C)C)c1ccccc1` (centres undefined), the viability decrease (inhibition) was 45.8% (inactive).
Then `CCc1nc(N)nc(N)c1-c1ccc(Cl)cc1`, with 95.5% (active); and `COc1cc2nc(N(C)CCCNC(=O)C3CCCO3)nc(N)c2cc1OC` (centres undefined), with 19.4% (inactive); and `CN(C)CCOC(c1ccc(Cl)cc1)c1ccccn1` (centres undefined), with 6% (inactive).
For `N[C@@H](C(=O)N[C@@H]1C(=O)N2C(C(=O)O)=C(Cl)CS[C@H]12)c1ccccc1` the value was 26.8% (inactive); for `Nc1ncn([C@@H]2O[C@H](CO)[C@@H](O)[C@H]2O)c(=O)n1`, 113% (active); for `NCc1ccc(S(N)(=O)=O)cc1`, 14.1% (inactive).
As to `Cc1ncc([N+](=O)[O-])n1CC(C)O` (centres undefined), the viability decrease (inhibition) is 5.3% (inactive).
Then `Cc1ccc(C)c(OCCCC(C)(C)C(=O)O)c1`, with 20.7% (inactive); and `CN1CCCC(n2nc(Cc3ccc(Cl)cc3)c3ccccc3c2=O)CC1` (centres undefined), with -0.2% (inactive).
For `NS(=O)(=O)c1cc2c(cc1C(F)(F)F)NC(Cc1ccccc1)NS2(=O)=O` (centres undefined) the value was 18.1% (inactive); for `COC1=CC(=O)C[C@@H](C)[C@]12Oc1c(Cl)c(OC)cc(OC)c1C2=O`, 64.1% (active); for `Cc1cn([C@H]2C[C@H](N=[N+]=[N-])[C@@H](CO)O2)c(=O)[nH]c1=O`, -5.4% (inactive).
For `CN(CCOc1ccc(CC2SC(=O)NC2=O)cc1)c1ccccn1` (centres undefined) the value was 17.9% (inactive); for `COc1ccc(OC)c(C(O)CNC(=O)CN)c1` (centres undefined), -26.4% (inactive).
On to `OC(CCN1CCCC1)(c1ccccc1)C1CCCCC1` (centres undefined), for which the viability decrease (inhibition) is 22.1% (inactive).
`NC(=O)N1c2ccccc2CC(=O)c2ccccc21`: the viability decrease (inhibition) was 5.4% (inactive).
Then `CCCNCC(O)COc1ccccc1C(=O)CCc1ccccc1` (centres undefined), with 41% (inactive); and `C/C=C/C(=O)N(CC)c1ccccc1C`, with 19.5% (inactive).
On to `CCCCCCNC(=O)n1cc(F)c(=O)[nH]c1=O`, for which the viability decrease (inhibition) was 83.7% (active).
For `NC(=O)c1cnccn1` the value was -1.8% (inactive); for `CN(C)CCc1c[nH]c2ccc(C[C@H]3COC(=O)N3)cc12`, 26.5% (inactive).
Consider `COc1ccccc1OCC(O)COC(N)=O` (centres undefined), for which the viability decrease (inhibition) was 11.1% (inactive).
For `COC(=O)Nc1nc2ccc(C(=O)c3ccccc3)cc2[nH]1` the value was 27.7% (active); for `CCn1cc(C(=O)O)c(=O)c2cc(F)c(N3CCN(C)CC3)cc21`, -27.3% (inactive).
Take `Cn1cnc([N+](=O)[O-])c1Sc1ncnc2nc[nH]c12`: the viability decrease (inhibition) is 77.3% (active).
For `c1ccc2[nH]c(-c3cscn3)nc2c1` the value was -9.9% (inactive); for `Cc1onc(-c2c(Cl)cccc2Cl)c1C(=O)N[C@@H]1C(=O)N2[C@@H]1SC(C)(C)[C@@H]2C(=O)O`, 18.3% (inactive).
Then `Clc1ccc2c(c1)C(N1CCNCC1)=Nc1ccccc1O2`, with 90% (active).
`CO[C@@]1(NC(=O)Cc2cccs2)C(=O)N2C(C(=O)O)=C(COC(N)=O)CS[C@@H]21`: the viability decrease (inhibition) is 8.9% (inactive).
Then `CCc1cccc2c3c([nH]c12)C(CC)(CC(=O)O)OCC3` (centres undefined), with -4.5% (inactive).
For `CC(C)(C)NCC(O)COc1cccc2c1C[C@H](O)[C@H](O)C2` (some centres undefined) the value was 2.8% (inactive); for `O=S(=O)(O)CCS`, -2.4% (inactive).
Turning to `O=c1[nH]cc(F)c(=O)[nH]1`, the viability decrease (inhibition) is 28.6% (inactive).
